IL1B NFkB inh: blocks IL-1B driven NFkB nuclear translocation in HUVEC cells. HUVEC IL-1B NFkB p65 nuclear translocation imaging. inhibition, % at 2 µM. hit rate 0.43% among 94,000;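 active = inhibition above about 30% together with a positive call from visual inspection of the well image, limit read from the data; inconclusive = inhibition above a set limit but visual check negative; inactive = inhibition not above a set limit, visual check negative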;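 note: nuclear over cytoplasmic p65 intensity ratio measured by imaging; 0% = IL-1B stimulated DMSO wells and 100% = unstimulated DMSO wells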
IL1B cytotox: HUVEC cytotoxicity counter-screen, IL-1B stimulated | HUVEC cell count loss, Hoechst imaging | cell count reduction, % at 2 µM | hit rate 0.41% among 94,000 | AID 845;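 active = cell count reduction more than 3 SD above the screen-wide mean, cut at about 70% in these data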;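 note: normalized per plate to untreated control cells as the no-loss baseline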
PLAP activator: human PLAP activation; AID 696; purified PLAP enzyme, luminescent substrate read-out; hits give high values; hit rate 1.2% among 96,000; P05187; activation fold at 20 µM; in the data active = activation fold above about 2
IL1B NFkB pot: enhances IL-1B driven NFkB nuclear translocation; HUVEC IL-1B NFkB p65 nuclear translocation imaging; activation, % at 2 µM; hit rate 0.3% among 94,000; AID 819;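 active = activation above 40%, about the mean plus 3 SD, also judged a hit on visual image review; inconclusive = activation above 40% but not a hit on visual review; inactive = activation not above 40% and no visual hit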;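 note: percent activation is computed from the nuclear over cytoplasmic p65 intensity ratio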
TNAP act DEA: human TNAP activation, intermediate phosphate acceptor | purified TNAP, CDP-star luminescence, 100 mM DEA, 30 min; hits give high values; scale: 0 levamisole-inhibited, 1 vehicle-only enzyme | AID 813 | activation factor at 20 µM | P05186 | 64,000 tested, under 10 active;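 active = activation factor of at least 2 at 20 µM, relative to controls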
Target sequence (P05186 whole entry, looked up): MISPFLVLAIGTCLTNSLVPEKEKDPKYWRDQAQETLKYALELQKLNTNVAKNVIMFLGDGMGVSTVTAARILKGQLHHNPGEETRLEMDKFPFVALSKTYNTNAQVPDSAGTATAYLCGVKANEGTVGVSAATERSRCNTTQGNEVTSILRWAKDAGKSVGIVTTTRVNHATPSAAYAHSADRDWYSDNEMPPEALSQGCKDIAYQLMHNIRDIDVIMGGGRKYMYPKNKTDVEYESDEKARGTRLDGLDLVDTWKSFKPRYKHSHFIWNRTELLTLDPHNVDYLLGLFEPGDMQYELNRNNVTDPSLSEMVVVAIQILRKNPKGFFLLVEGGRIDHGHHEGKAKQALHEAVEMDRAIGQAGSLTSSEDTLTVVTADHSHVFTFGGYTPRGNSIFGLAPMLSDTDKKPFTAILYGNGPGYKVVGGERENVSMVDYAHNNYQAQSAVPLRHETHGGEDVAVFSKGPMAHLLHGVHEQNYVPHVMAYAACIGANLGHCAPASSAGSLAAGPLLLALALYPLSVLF
* = called active by the depositor; ? = inconclusive; . = not tested or not shown. Shown are actives, neighbours in structure and some others; about 2.1% of the full set was active somewhere.

SMILES	IL1B NFkB inh	IL1B cytotox	PLAP activator	IL1B NFkB pot	TNAP act DEA
CCc1cc(C)cc(OCCNC(=O)c2cncc(Br)c2)c1	-16.2	-17.4	0.8	16.2	.
COc1ccc(NC(=O)NCCCN2CCc3ccccc3C2)cc1	.	.	1.6	.	1
COc1ccccc1NC(=S)N(CCc1nc2cc(C)c(C)cc2[nH]1)Cc1cccnc1	2.0	-37.0	1.7	-2.0	.
COc1ccc(N2CCN(C(CNC(=O)c3ccco3)c3cccnc3)CC2)cc1 (configuration not stated)	-40.4	-12.4	1.1	40.4*	0.9
CCOC(=O)Cc1csc(NC(=S)NC(=O)c2ccccc2C)n1	50.0*	-30.9	1	-50.0	.
C=CCSC1=C(C#N)C(c2ccc(OCC)cc2)CC(=O)N1 (configuration not stated)	-6.1	3.5	1	6.1	0.9
Cc1nc2cc(NC(=O)Nc3nccs3)ccc2n1C	-12.5	-20.0	2*	12.5	0.9
N#C/C(=C/c1cc(Br)cs1)C(=O)NCC1CCCO1 (configuration not stated)	97.2*	88.4*	1.1	-97.2	.
Cc1nc2ccc(NC(=O)c3cc(S(=O)(=O)N4CCOCC4)ccc3C)cc2s1	-8.0	7.3	1.2	8.0	.
Cc1ccc(S(=O)(=O)NCc2ccncc2)cc1	-5.3	-9.0	0.8	5.3	0.9
CCN(CC)CC(=O)Nc1cc(C)c2c(=O)oc3ccccc3c2n1	.	.	.	.	1
CCc1[nH]nc2c1C(c1ccc(Br)s1)C(C#N)=C(N)O2 (configuration not stated)	-6.8	0.0	1	6.8	0.8
Cc1ccc(C)c(NC(=O)CSc2nnc(-c3ccccc3)n2N)c1	-16.1	-55.1	0.9	16.1	0.8
Cc1ccc(-c2cc(-c3nnc(SCC(=O)NCC(C)C)n3N)c3ccccc3n2)cc1	-42.8	-2.1	1.2	42.8*	.
CCOC(=O)c1sc(NC(=O)CCN2C(=O)c3cccc([N+](=O)[O-])c3C2=O)c(C(=O)OCC)c1C	-11.8	-3.2	1.3	11.8	.
OCc1nc2ccccc2n1C/C=C/c1ccccc1	-5.0	-3.7	2*	5.0	1
Cc1ccsc1C(=O)NNC(=S)NCC(C)C	2.6	-17.3	2.2*	-2.6	.
Cc1cccc(NC(=S)NNC(=O)c2sccc2C)c1	17.4	-0.8	2.1*	-17.4	.
COCCCn1c(N)c(-c2nc3ccccc3n2C)c2nc3ccccc3nc21	-10.6	-12.7	2*	10.6	.
CCOC(=O)C1CCN(C(=O)c2ccc(Cl)c(Cl)c2)CC1	99.0*	93.5*	1.1	-99.0	0.9
CCSc1nc2ccccc2n1C(=O)/C=C\c1ccc(OC)c(OC)c1	89.9*	-10.3	1.1	-89.9	.
COc1ccc(CCNc2cc(=O)[nH]c(N)n2)cc1	6.7	-4.8	1.1	-6.7	1
CCOC(=O)CN1C(=O)C(Sc2n[nH]c(-c3ccccc3)n2)CCc2ccccc21 (configuration not stated)	1.4	1.7	2*	-1.4	.
CCCCN=CC1=C(O)C(C(=O)OC)C(C)(C)CC1=O (configuration not stated)	2.4	0.3	1	-2.4	0.9
CN1CCN(C(c2cccnc2)c2ccc3cccnc3c2O)CC1 (configuration not stated)	3.3	-3.3	2.5*	-3.3	0.9
SMILES	IL1B NFkB inh	IL1B cytotox	PLAP activator	IL1B NFkB pot	TNAP act DEA
COc1ccc(N(Cc2cc3cc(OC)ccc3[nH]c2=O)C(=O)c2cccnc2)cc1	-7.5	-33.8	1.2	7.5	0.9
Cc1ccc(S(=O)(=O)Cn2nnnc2CN(Cc2ccco2)CC2CCCO2)cc1 (configuration not stated)	-2.8	5.9	1.4	2.8	0.8
Cc1nc2ccc(NC(=O)N3CCOCC3)cc2s1	51.0*	-39.1	0.8	-51.0	0.9
Cc1ccc(C)c(C(=O)CSc2n[nH]c(C)n2)c1	17.7	-8.9	1.8	-17.7	1.1
CC(C)(C)c1ccc(OCCNC(=O)c2ncn[nH]2)cc1	-19.8	-17.4	2.7*	19.8	.
C=CCC(NCc1ccco1)c1ccc(OC)cc1OC (configuration not stated)	57.9*	-2.2	1	-57.9	0.9
C(=C\CSc1ncn[nH]1)/CSc1ncn[nH]1	-2.5	-15.8	2.7*	2.5	1.3
CCC(C)NC(=O)CSc1nnc(-c2cc(-c3ccc(C)cc3)nc3ccccc23)n1N (configuration not stated)	-72.9	0.0	0.9	72.9*	.
O=C(COC(=O)c1ccc(Br)o1)Nc1cccc(S(=O)(=O)N2CCCCCC2)c1	-1.7	3.6	0.8	1.7	.
O=C(Nc1ccc(F)cc1F)c1ccc(COc2c(F)c(F)cc(F)c2F)o1	-43.4	88.7*	0.9	43.4*	1
O=C1CC(C(=O)Nc2nccs2)C(c2ccccc2)O1 (configuration not stated)	.	.	1	.	.
Cc1cc2nc(SCC(=O)N(C)C)c3c(c2cc1C)CCCC3	-3.7	15.5	1.2	3.7	.
